# Shown are actives, neighbours in structure and some others; about 7.7% of the full set was active somewhere.
# FMDV antiviral = blocks foot and mouth disease virus; Potency, µM (top dose mostly 57.9 µM), inactives show top-dose activity change, negative = inhibition, hits mostly inhibitors; 410,000 tested, 1.2% active; AID 1159524; FMDV antiviral cell-based qHTS; calls by dose curve; tested in HEK293T cells; further: read-out not given here; potency means the concentration at half of the fitted maximal effect; nearly all actives have a fitted effect of over 45% in size
# Tb PYK inh = T. brucei pyruvate kinase inhibition. TbPYK enzyme, Kinase-Glo Plus ATP luminescence, 45 min. Potency, µM (top dose mostly 76.8 µM), for the others: at the top dose activity, negative = inhibition, most hits filed as inhibitors. 410,000 tested, 0.12% active. AID 624173; further: potency means the concentration at half of the fitted maximal effect; nearly all actives have a fitted effect of over 50% in size
#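 Readout: single end-point luminescence (Kinase-Glo Plus, 10 min). Reaction conditions were TbPYK/substrate plus 130 uM ADP, 45 min at RT, pH 7.2 TEA buffer. No-enzyme wells served as controls, and data were normalized before concentration-response fitting.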
# RE007 growth inh = less growth of the S. pombe RE007 Vpr strain; AID 651644; Potency, µM (titrated, usually from 92.2 µM), for the others: at the highest dose activity change, negative = less growth, hits mostly inhibitors; 360,000 tested, 0.21% active; S. pombe RE007 Vpr strain, BacTiter-Glo ATP luminescence, 24 h; active means well fitted falling curve with a large enough effect; inconclusive means small, poorly fitted or top-dose-only effect; inactive means no such curve, though single readings can be large or run the other way; further: potency means the concentration at half of the fitted maximal effect; nearly all actives have a fitted effect of over 50% in size
#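 Fission yeast strain RE007, carrying one chromosomally integrated HIV-1 vpr copy, was seeded at OD 0.01 in PMG+AL medium with 23 nL pinned compound. After 24 h at 30 °C and 99% humidity, viability was read by BacTiter-Glo luminescence.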
# Giardia FBPA inh = Giardia lamblia aldolase inhibition | purified Giardia FBPA | 290,000 tested, 0.71% active | AID 2451 | A8B2U2 | Potency, µM (top dose mostly 59.6 µM), for inactives: at the top dose activity, negative = inhibition, hits mostly inhibitors; further: potency means the concentration at half of the fitted maximal effect; nearly all actives have a fitted effect of over 55% in size
# Target sequence (A8B2U2 whole entry, looked up): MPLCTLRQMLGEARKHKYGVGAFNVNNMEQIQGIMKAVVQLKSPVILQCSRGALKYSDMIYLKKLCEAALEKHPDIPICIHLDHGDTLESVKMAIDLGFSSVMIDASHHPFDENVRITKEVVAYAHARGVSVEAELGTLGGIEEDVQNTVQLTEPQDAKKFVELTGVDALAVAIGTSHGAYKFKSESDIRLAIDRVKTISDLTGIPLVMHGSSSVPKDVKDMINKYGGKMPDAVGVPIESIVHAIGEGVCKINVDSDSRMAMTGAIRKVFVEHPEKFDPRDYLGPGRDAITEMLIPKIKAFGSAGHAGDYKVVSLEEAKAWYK
#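 Giardia FBPA (40 nM reagent) was preincubated 10 min at RT with compound (up to 57.5 uM final), then substrate plus GAPDH/TPI/NAD/arsenate coupling system with diaphorase/resazurin was added; resorufin fluorescence (525/598 nm) was read after 20 min.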
# HCMV antiviral = human cytomegalovirus inhibition; 410,000 tested, 4.5% active; activity change, negative = inhibition, % at 57.5 µM; AID 1259415; HFF cells, HCMV-luciferase reporter, 72 h; stronger effect = lower value; in the data active means activity change below about -60%; inconclusive means no clear call, values can overlap the other calls; inactive means above about -39%
#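 Compounds were evaluated in HFFs infected with an HCMV luciferase reporter virus (MOI 1 PFU/cell). Luciferase in lysates collected 72 h post infection served as the replication measure.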
# Sm TGR inh = S. mansoni TGR enzyme inhibition | Q962Y6 | purified TGR, DTNB reduction, TNB absorbance 405 nm | Potency, µM (doses to about 114 µM), for the others: at the highest dose activity change, negative = inhibition, most hits filed as inhibitors | 360,000 tested, 3% active; further: potency means the concentration at half of the fitted maximal effect; nearly all actives have a fitted effect of over 60% in size
#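 TGR 20 nM + NADPH 100 uM (dispensed conc.), cpd preinc 15 min RT; start with NADPH (500 uM addition) then DTNB (15 mM addition). Kinetic TNB absorbance, 405 nm filter. Four-parameter Hill fit across titration.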
# * = called active by the depositor; ? = inconclusive; / = no result shown; [ ] = remark or other dose. Unless noted, the call rests on the fitted dose curve; in most records, active means well fitted curve in the direction sought with a large enough effect; inconclusive means small, poorly fitted or top-dose-only effect, or another doubt; inactive means no such curve, though single readings can be large; an effect the other way counts as inactive or inconclusive. On the % scale 0 is the no-effect control and ±100 the full control effect.
SMILES,FMDV antiviral,Tb PYK inh,RE007 growth inh,Giardia FBPA inh,HCMV antiviral,Sm TGR inh
CN=C1S/C(=C\c2ccc(N3CCCC3)c(F)c2)C(=O)N1C,9%,4%,7%,-3%,35,-4%
O=C(NC1CC(=O)N(c2ccc(Cl)cc2)C1)c1ccc2c(c1)OCO2 (configuration not stated),-9%,4%,/,/,24,0%
FC(F)(F)c1cc(-c2cccc(Br)c2)nc2ncnn12,-14%,0%,/,/,-23,6%
Cc1c(N/N=C(\C#N)C(=O)c2ccccc2)c(=O)n(-c2ccccc2)n1C,-17%,-3%,-8%,?,-79*,-18%
O=C1C2ON(c3ccccc3)C(c3ccncc3)C2C(=O)N1c1ccc(N2CCOCC2)cc1 (configuration not stated),-2%,-1%,-2%,3%,-75*,3%
COc1ccc(N2CC(NC(=O)/C=C\c3ccccc3)CC2=O)cc1 (configuration not stated),-5%,0%,/,/,9,-2%
CCC(=O)N1CCc2cc(S(=O)(=O)N3CCN(c4ccccc4F)CC3)ccc21,-3%,2%,/,/,-1,7%
COc1ccccc1N1CCN(c2ncnc3c2cnn3-c2ccc(C)cc2)CC1,?,-1%,/,/,?,5%
COc1cc2c(cc1OC)C1C(=O)c3c(cc4c(c3O)C=CC(C)(C)O4)OC1CO2 (configuration not stated),?,/,/,-25%,/,/
COc1ccc(C(=O)C(=O)N2CCN(c3ccccc3F)CC2)cc1,-4%,/,-8%,/,-68*,/
CCn1c(CCNC(=O)c2cccs2)nnc1SCC(=O)Nc1nc(-c2ccccc2)cs1,20µM*,-10%,17%,-16%,51,-14%
CNC(=O)/C(C#N)=C/c1c(N2CCN(C)CC2)nc2c(C)cccn2c1=O,-8%,3%,-12%,3%,16,-3%
CCC(C)n1c(=S)[nH]c2c(sc3ccc([N+](=O)[O-])cc32)c1=O (configuration not stated),35µM*,-3%,4%,11%,?,-7%
COc1cc(-c2nc3nc[nH]n3c2Nc2ccc(C(C)C)cc2)ccc1O,-12%,3%,/,/,-68*,14µM*
Cc1ccc(CN2CCOc3ccc(CN4CCC(Oc5cccnc5)CC4)cc3C2)o1,-16%,/,/,/,/,/
CCN1CC2=C(OC(N)=C(C#N)C2c2ccccc2)/C(=C\c2ccccc2)C1 (configuration not stated),22µM*,1%,-6%,?,-18,?
COc1cccc(C(=O)Oc2c(Br)cc(Br)cc2/C=N/NC(=O)c2cc(C)[nH]n2)c1,-8%,0%,12%,2%,-97*,3%
Cc1cc(C)cc(NC(=S)N2CCC(c3nc4ccccc4s3)CC2)c1,/,2%,-14%,0%,-85*,15%
CCCOC1(C(F)(F)F)NC(=O)N(c2cccc(Cl)c2)C1=O (configuration not stated),9%,-3%,/,/,11,4%
CN(CC1CCN(CCc2cccc(C(F)(F)F)c2)CC1)C(=O)c1ccc(F)cc1F,-7%,0%,8%,6%,-26,40µM*
Nc1ncnc2nc(-c3ccc(N4CCOCC4)nc3)cc(-c3cccc(Br)c3)c12,/,4%,/,-16%,/,/
Cc1cc(SC#N)cc(C)c1NC(=O)CCl,-5%,-9%,18%,-8%,-83*,14µM*
CCN(CC)S(=O)(=O)c1cc(NC(=O)Cc2ccc(S(=O)(=O)N3CCOCC3)s2)ccc1Cl,32µM*,2%,4%,/,-99*,/
CCOC(=O)[C@]12CCC=C1N(Cc1ccccc1)C(=O)[C@H](CC(=O)NCc1cccc(C(F)(F)F)c1)C2,-12%,3%,1%,/,-97*,/
O=S(=O)(Nc1cccc2cccnc12)c1ccccc1,?,-8%,-6%,18µM*,-101*,2%
SMILES,FMDV antiviral,Tb PYK inh,RE007 growth inh,Giardia FBPA inh,HCMV antiviral,Sm TGR inh
COc1ccccc1N1CCN(C(=O)c2[nH]c(C(F)(F)F)nc2-c2ccccc2)CC1,-11%,-2%,2%,/,-64*,/
COc1ccccc1C(=O)Nc1ccc(S(=O)(=O)NC2=NCCCCC2)cc1,7%,3%,12%,1%,-60*,-1%
CCOC(=O)N1CCN(Cc2nc(N)nc(Nc3ccc(Oc4ccccc4)cc3)n2)CC1,32µM*,-2%,-8%,-8%,-11,?
O=C1C(Cl)=C(N2CCOCC2)C(=O)N1c1cccc(Cl)c1,-12%,6%,-2%,18%,-1,?
COC(=O)[C@H]1C[C@@H]1[C@H](NC(C)=O)c1ccccc1,/,/,/,1%,/,/
COc1ccc(CN2CCN(C(=O)CCC(=O)Nc3nnc(CC(C)C)s3)CC2)cc1F,?,-3%,13%,12%,-65*,-25%
CCCCN(C)CC(O)Cn1cc(/C=C/C(=O)c2ccc(C)cc2)c2ccccc21 (configuration not stated),?,-13%,/,4%,-98*,3%
COc1ccccc1CC(=N)N1C[C@@H]2C(=O)CCC(c3ccccc3)(c3ccccc3)[C@@H]2C1,-23%,/,/,4%,/,/
COc1ccc(-c2nc(Cn3c(=O)cc(-c4ccccc4)c4c(C)nn(C)c43)c(C)o2)cc1OC,-14%,2%,/,/,6,5%
COc1ccc(Cl)cc1C(=O)NCC(c1ccc(N(C)C)cc1)N1CCOCC1 (configuration not stated),-5%,-1%,/,/,5,-1%
COCC1CCN(Cc2c(C(=O)N3CCc4ccccc4C3)nc3ccc(Cl)cn23)C1 (configuration not stated),-14%,0%,-1%,/,35,20µM*
O=C(Cn1cnc2c(nnn2Cc2ccc(Cl)cc2)c1=O)c1ccccc1,-10%,-2%,7%,-5%,-71*,2%
CC(CCc1ccc(O)cc1)N1CCOc2c(O)cc(-c3nc4ccccc4s3)cc2C1 (configuration not stated),-8%,/,/,/,/,/
COC(=O)c1ccc(Cl)c(NC(=O)Cc2ccccc2[N+](=O)[O-])c1,-2%,2%,3%,3%,-72*,-7%
Cc1cc(N/N=C/c2ccccc2O)c2ccccc2n1,8%,4%,18%,-1%,?,0%
COC(=O)c1ccc(C2c3c(n[nH]c3C)C(=O)N2c2ccc(C)cc2)cc1 (configuration not stated),1%,-4%,23%,2%,11,13%
Cc1ccc(NC(=O)Cn2ncc3c4ccccc4n(Cc4ccccc4)c3c2=O)cc1Cl,-11%,-4%,/,/,-9,-1%
CCOC(=O)C1=C(C)N=c2sc(=C(C)C)c(=O)n2C1c1ccc(N(C)C)cc1 (configuration not stated),7%,-3%,-3%,/,-15,/
CC(=O)c1ccc(NC(=O)c2cccc(NC(=O)N3CCSc4ncccc43)c2)cc1,-14%,-3%[15.4 µM],/,/,0,1%
O=C(CSc1nc2ccccc2o1)Nc1nc2c(s1)CCCC2,?,0%,-15%,/,-86*,/
O=C(NCc1ccc2c(c1)CCN2C(=O)c1ccccc1)c1ccc(Br)o1,-27%,0%,/,/,-12,-7%

# Bioassay records from PubChem BioAssay.
